This is part of a sample that, as a whole, favours compounds with a hit. Of some 79,000 tested, about 15% had one in any assay. Unmarked numbers belong to inactive results. Calls of active or inactive are those of the source. No stated cut-off is given here; in the data, active means growth inhibition above about 70%; inactive means the rest.

Test [1] can be described thus: NCI Yeast Anticancer Drug Screen. Data for the rad50 strain (AID 155).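 Further: 0% = growth of vehicle-only cultures of the same strain.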 As to conditions: S. cerevisiae rad50 strain growth inhibition, stronger effect = higher value. The method in brief: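 Vehicle-treated cultures provide the reference for the growth inhibition reported for compound-exposed, repair-deficient yeast.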
The nature of test [2]: NCI Yeast Anticancer Drug Screen. Data for the mec2-1 strain (AID 157). As to conditions: S. cerevisiae mec2-1 strain, stronger effect = higher value. The method in brief: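 Vehicle-treated cultures served as reference for growth inhibition of compound-exposed mec2-1 yeast.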
A short description of test [3]: NCI Yeast Anticancer Drug Screen. Data for the sgs1 mgt1 strain (AID 161).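 Further: 0% = growth of cultures given vehicle only.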 As to conditions: S. cerevisiae sgs1 mgt1 strain, stronger effect = higher value. Summed up:
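Read-out: growth inhibition vs vehicle controls. Cells: mutant yeast strain deficient in DNA damage repair.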

The nature of test [4]: NCI Yeast Anticancer Drug Screen. Data for the cln2 rad14 strain (AID 165).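 Further: 0% = growth equal to vehicle treated cultures.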 As to conditions: S. cerevisiae cln2 rad14 strain, stronger effect = higher value. The method in brief: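 Each compound was tested on cln2 rad14 yeast. Inhibition of growth was calculated against vehicle-exposed controls.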
The nature of test [5]: NCI Yeast Anticancer Drug Screen. Data for the bub3 strain (AID 167). As to conditions: S. cerevisiae bub3 mutant strain, stronger effect = higher value. The method in brief:
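Mutant yeast screening strain plus compound; vehicle-treated cultures serve as the 0% inhibition reference.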

A short description of test [6]: NCI Yeast Anticancer Drug Screen. Data for the mlh1 rad18 strain (AID 175). As to conditions: S. cerevisiae mlh1 rad18 strain growth inhibition, stronger effect = higher value. Summed up:
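Vehicle-treated cultures served as the reference for growth inhibition in a yeast strain carrying DNA damage repair alterations exposed to each compound.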

Setting [7] is: at 5.0 µM (retest, dose inferred, filed as 0.5).
The mark [8] stands for this setting: at 50.0 µM (retest, dose inferred, filed as 5.0).

Take `Clc1ccccc1C(Cc1c(Cl)cccc1Cl)Cn1ccnc1` (configuration not stated): the growth inhibition in test [1] (setting [7]) was 74% (active); in test [1] (setting [8]), 78% (active); in test [1] (at 50.0 µM), 99.8% (active); in test [2] (setting [7]), 58%; in test [2] (setting [8]) it was 78% (active); in test [2] (at 50.0 µM), 99.8% (active). Moreover, the growth inhibition in test [3] (setting [7]) was 70% (active); in test [3] (setting [8]), 91% (active); in test [3] (at 50.0 µM), 99.8% (active); in test [4] (setting [7]), 62%; in test [4] (setting [8]), 86% (active); in test [4] (at 50.0 µM), 98.8% (active). Moreover, the growth inhibition in test [5] (setting [7]) is 75% (active); in test [5] (setting [8]), 95% (active); in test [5] (at 50.0 µM), 99.7% (active); in test [6] (setting [7]), 77% (active); in test [6] (setting [8]) it was 92% (active); in test [6] (at 50.0 µM), 99.8% (active).

With `CC1c2cc(c3c(c2O)CN([C@@H](C)C2CCCCC2)CO3)C(C)c2cc(c3c(c2O)CN([C@@H](C)C2CCCCC2)CO3)C(C)c2cc(c3c(c2O)CN([C@@H](C)C2CCCCC2)CO3)C(C)c2cc1c1c(c2O)CN([C@@H](C)C2CCCCC2)CO1` (some centres not stated), the growth inhibition in test [1] (setting [7]) was -3%; in test [1] (setting [8]) it was -5%; in test [1] (at 50.0 µM), 36.6%; in test [2] (setting [7]) it was -1%; in test [2] (setting [8]), -28%; in test [2] (at 50.0 µM), 2.9%. For the same compound, the growth inhibition in test [3] (setting [7]) was -3%; in test [3] (setting [8]), -10%; in test [3] (at 50.0 µM), 42.9%; in test [4] (setting [7]), -2%; in test [4] (setting [8]), -44%; in test [4] (at 50.0 µM) it was 30.8%. Also, the growth inhibition in test [5] (setting [7]) was -1%; in test [5] (setting [8]), -13%; in test [5] (at 50.0 µM), 69.2%; in test [6] (setting [7]) it was -6%; in test [6] (setting [8]) it was -16%; in test [6] (at 50.0 µM), 47.3%.

In the case of `CCCCCCCCCCCCCCCCn1cc(C(O)CN(C)C)c2ccccc21` (configuration not stated), the growth inhibition in test [1] (setting [7]) is -4%; in test [1] (setting [8]), 98% (active); in test [1] (at 50.0 µM) it was 32.2%; in test [2] (setting [7]), -1%; in test [2] (setting [8]) it was 99% (active); in test [2] (at 50.0 µM), 99.1% (active). The growth inhibition in test [3] (setting [7]) is -1%; in test [3] (setting [8]), 98% (active); in test [3] (at 50.0 µM), 49.5%; in test [4] (setting [7]), -3%; in test [4] (setting [8]) it was 89% (active); in test [4] (at 50.0 µM), 98.3% (active). For the same compound, the growth inhibition was -4% in test [5] (setting [7]); 98% (active) in test [5] (setting [8]); 39.6% in test [5] (at 50.0 µM); -2% in test [6] (setting [7]); 98% (active) in test [6] (setting [8]); 94.9% (active) in test [6] (at 50.0 µM).

In the case of `CC1=CC(=O)CC(c2ccccc2)C1` (configuration not stated), the growth inhibition was 43% in test [1] (setting [7]); 98% (active) in test [1] (setting [8]); 97.6% (active) in test [1] (at 50.0 µM); 30% in test [2] (setting [7]); 99% (active) in test [2] (setting [8]); 98.3% (active) in test [2] (at 50.0 µM). Besides, the growth inhibition in test [3] (setting [7]) was 22%; in test [3] (setting [8]), 99% (active); in test [3] (at 50.0 µM) it was 98.7% (active); in test [4] (setting [7]) it was 11%; in test [4] (setting [8]), 97% (active); in test [4] (at 50.0 µM), 92.5% (active). The growth inhibition in test [5] (setting [7]) is 31%; in test [5] (setting [8]), 99% (active); in test [5] (at 50.0 µM), 98.7% (active); in test [6] (setting [7]), 55%; in test [6] (setting [8]), 99% (active); in test [6] (at 50.0 µM), 98.3% (active).

Turning to `O=C1CSC2(CCN(CCCN3c4ccccc4Sc4ccc(Cl)cc43)CC2)N1`, the growth inhibition is 8% in test [1] (setting [7]); 100% (active) in test [1] (setting [8]); 98.9% (active) in test [1] (at 50.0 µM); -4% in test [2] (setting [7]); 45% in test [2] (setting [8]); 99.1% (active) in test [2] (at 50.0 µM). For the same compound, the growth inhibition in test [3] (setting [7]) was 3%; in test [3] (setting [8]), 53%; in test [3] (at 50.0 µM), 99.3% (active); in test [4] (setting [7]) it was -11%; in test [4] (setting [8]), 100% (active); in test [4] (at 50.0 µM) it was 99% (active). For the same compound, the growth inhibition was -2% in test [5] (setting [7]); 99% (active) in test [5] (setting [8]); 97.5% (active) in test [5] (at 50.0 µM); -17% in test [6] (setting [7]); 99% (active) in test [6] (setting [8]); 91.2% (active) in test [6] (at 50.0 µM).

`COc1ccc2c(C)cc(N/N=C(\C)c3ccccn3)nc2c1`: the growth inhibition was 2% in test [1] (setting [7]); 57% in test [1] (setting [8]); 99.5% (active) in test [1] (at 50.0 µM); -3% in test [2] (setting [7]); 51% in test [2] (setting [8]); 99.7% (active) in test [2] (at 50.0 µM). In addition, the growth inhibition in test [3] (setting [7]) was 7%; in test [3] (setting [8]), 42%; in test [3] (at 50.0 µM), 99.6% (active); in test [4] (setting [7]) it was -6%; in test [4] (setting [8]), 28%; in test [4] (at 50.0 µM) it was 99.5% (active). Further, the growth inhibition in test [5] (setting [7]) is 0%; in test [5] (setting [8]), 67%; in test [5] (at 50.0 µM), 99.7% (active); in test [6] (setting [7]), -2%; in test [6] (setting [8]), 57%; in test [6] (at 50.0 µM), 99.5% (active).

`O=[N+]([O-])c1cccc2c(O)cccc12`: the growth inhibition in test [1] (setting [7]) is 3%; in test [1] (setting [8]), 58%; in test [1] (at 50.0 µM), 59%; in test [2] (setting [7]), 0%; in test [2] (setting [8]), 35%; in test [2] (at 50.0 µM), 33.4%. The growth inhibition in test [3] (setting [7]) was -2%; in test [3] (setting [8]), 31%; in test [3] (at 50.0 µM), 39.1%; in test [4] (setting [7]) it was -3%; in test [4] (setting [8]), 30%; in test [4] (at 50.0 µM) it was 33.8%. In addition, the growth inhibition was -1% in test [5] (setting [7]); 65% in test [5] (setting [8]); 47.2% in test [5] (at 50.0 µM); 0% in test [6] (setting [7]); 43% in test [6] (setting [8]); 73.5% (active) in test [6] (at 50.0 µM).

With `CN(C)/C=C(\C(=O)c1ccccc1)n1nc(-c2ccccc2)cc1-c1ccccc1`, the growth inhibition was 15% in test [1] (setting [7]); 45% in test [1] (setting [8]); 72.5% (active) in test [1] (at 50.0 µM); -4% in test [2] (setting [7]); 20% in test [2] (setting [8]); 73.7% (active) in test [2] (at 50.0 µM). Besides, the growth inhibition in test [3] (setting [7]) was 11%; in test [3] (setting [8]) it was 48%; in test [3] (at 50.0 µM), 83.3% (active); in test [4] (setting [7]) it was 22%; in test [4] (setting [8]), 50%; in test [4] (at 50.0 µM) it was 70.2% (active). The growth inhibition in test [5] (setting [7]) is -3%; in test [5] (setting [8]) it was 38%; in test [5] (at 50.0 µM) it was 74% (active); in test [6] (setting [7]) it was 16%; in test [6] (setting [8]) it was 54%; in test [6] (at 50.0 µM) it was 81.3% (active).

As to `O=[N+]([O-])c1ccc(S(=O)/N=C/c2ccccc2)c([N+](=O)[O-])c1` (configuration not stated), the growth inhibition in test [1] (setting [7]) was -2%; in test [1] (setting [8]) it was 96% (active); in test [1] (at 50.0 µM), 48.2%; in test [2] (setting [7]), -4%; in test [2] (setting [8]) it was 98% (active); in test [2] (at 50.0 µM), 45.5%. Besides, the growth inhibition is 2% in test [3] (setting [7]); 94% (active) in test [3] (setting [8]); 67.6% in test [3] (at 50.0 µM); 1% in test [4] (setting [7]); 82% (active) in test [4] (setting [8]); 9% in test [4] (at 50.0 µM). The growth inhibition in test [5] (setting [7]) is -4%; in test [5] (setting [8]) it was 97% (active); in test [5] (at 50.0 µM), 25.9%; in test [6] (setting [7]), -4%; in test [6] (setting [8]), 97% (active); in test [6] (at 50.0 µM), 74.3% (active).

The record behind these values is PubChem BioAssay (NCI).
